Experimental data published in PubChem BioAssay (NCI).
“And” between values parts separate entries of the source, which are not always exact repeats. Equal values may be shown once. About 79,000 compounds went through this panel and 15% of them were active in at least one assay; those are over-represented in the sample as a whole. A structure can be active in one record and inactive in another. The source made the active and inactive calls. Rule as the data show it: active = growth inhibition above about 70%; inactive = the rest.

Assays:
[1] = NCI Yeast Anticancer Drug Screen. Data for the rad52 strain (AID 147);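 also: 0% = growth of vehicle-treated control cultures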; details: S. cerevisiae rad52 mutant growth inhibition, stronger effect = higher value
Procedure, shortened: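 Genetically altered yeast (DNA damage repair defect) treated with compound; inhibition calculated relative to vehicle.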

[2] = NCI Yeast Anticancer Drug Screen. Data for the wt1 strain (AID 149);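 also: 0% = growth of vehicle-treated wt1 cultures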; details: S. cerevisiae wt1 strain (SPY 50644) growth inhibition, stronger effect = higher value
Procedure, shortened: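 wt1 yeast, compound-treated; % growth inhibition vs vehicle control.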

[3] = NCI Yeast Anticancer Drug Screen. Data for the rad50EPP+ strain (AID 151);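 also: 0% = growth of vehicle-treated control cultures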; details: S. cerevisiae rad50 mutant strain, stronger effect = higher value
Procedure, shortened: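 Strain rad50EPP+; compound exposure; % growth inhibition vs vehicle.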

[4] = NCI Yeast Anticancer Drug Screen. Data for the rad50 strain (AID 155);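 also: 0% = growth of vehicle-only cultures of the same strain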; details: S. cerevisiae rad50 strain growth inhibition, stronger effect = higher value
Procedure, shortened: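 Genetically altered yeast (DNA repair pathway); compound treatment; growth inhibition vs vehicle ctrl.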

[5] = NCI Yeast Anticancer Drug Screen. Data for the mec2-1 strain (AID 157); details: S. cerevisiae mec2-1 strain, stronger effect = higher value
Procedure, shortened: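 Cells of the genetically defined mec2-1 yeast strain are incubated with test compound. Inhibition of growth is calculated against vehicle-treated controls.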

[6] = NCI Yeast Anticancer Drug Screen. Data for the rad14 strain (AID 159);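 also: 0% = growth of vehicle-treated control cultures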; details: S. cerevisiae rad14 strain growth inhibition, stronger effect = higher value
Procedure, shortened: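 Test compounds were applied to a repair-deficient yeast strain. Its growth was then compared with that of cultures given vehicle alone, and inhibition was expressed relative to those controls.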

[7] = NCI Yeast Anticancer Drug Screen. Data for the sgs1 mgt1 strain (AID 161);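 also: 0% = growth of cultures given vehicle only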; details: S. cerevisiae sgs1 mgt1 strain, stronger effect = higher value
Procedure, shortened: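 Read-out: growth inhibition vs vehicle controls. Cells: mutant yeast strain deficient in DNA damage repair.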

[8] = NCI Yeast Anticancer Drug Screen. Data for the CLN2oe strain (AID 163);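 also: 0% = growth of vehicle-only control cultures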; details: S. cerevisiae CLN2oe strain, stronger effect = higher value
Procedure, shortened: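 Strain altered in cell-cycle control, incubated with compound; growth compared to solvent-treated controls.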

[9] = NCI Yeast Anticancer Drug Screen. Data for the cln2 rad14 strain (AID 165);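 also: 0% = growth equal to vehicle treated cultures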; details: S. cerevisiae cln2 rad14 strain, stronger effect = higher value
Procedure, shortened: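 The screen exposed genetically defined yeast (cln2 rad14) to test compounds and scored growth inhibition relative to vehicle-treated controls.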

[10] = NCI Yeast Anticancer Drug Screen. Data for the bub3 strain (AID 167); details: S. cerevisiae bub3 mutant strain, stronger effect = higher value
Procedure, shortened: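 Yeast carrying a defined mutation is treated with each compound, and growth is compared with that of vehicle-exposed cells to give inhibition.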

[11] = NCI Yeast Anticancer Drug Screen. Data for the wt2 strain (AID 169);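 also: 0% = growth of vehicle-treated yeast cultures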; details: S. cerevisiae wt2 strain growth inhibition, stronger effect = higher value
Procedure, shortened: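 Steps: yeast strain treated with compound; growth recorded; inhibition calculated relative to cultures given vehicle alone.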

[12] = NCI Yeast Anticancer Drug Screen. Data for the mlh1 strain (AID 171);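 also: 0% = growth of vehicle-treated control cultures of the same strain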; details: S. cerevisiae mlh1 strain growth inhibition, stronger effect = higher value
Procedure, shortened: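 Yeast screen: mutant strain plus compound, growth scored against vehicle control wells.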

[13] = NCI Yeast Anticancer Drug Screen. Data for the sgs1 strain (AID 173);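 also: 0% = growth of vehicle-only control cultures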; details: S. cerevisiae sgs1 mutant, stronger effect = higher value
Procedure, shortened: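 Inhibition of yeast growth served as the measure. The mutant strain was treated with each compound, and growth was normalised to cultures receiving vehicle alone.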

[14] = NCI Yeast Anticancer Drug Screen. Data for the mlh1 rad18 strain (AID 175); details: S. cerevisiae mlh1 rad18 strain growth inhibition, stronger effect = higher value
Procedure, shortened: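 Compound-treated yeast growth, normalised to vehicle controls. Strain bears defined DNA repair mutations.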

[15] = NCI Yeast Anticancer Drug Screen. Data for the rad18 strain (AID 177); details: S. cerevisiae rad18 mutant growth inhibition, stronger effect = higher value
Procedure, shortened: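 Inhibition values reflect reduced yeast growth compared with vehicle-treated controls, using a strain engineered with a DNA damage repair defect.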

[16] = at 5.0 µM (retest, dose inferred, filed as 0.5)
[17] = at 50.0 µM (retest, dose inferred, filed as 5.0)

With `O=c1ssc(=Nc2ccccc2)n1-c1ccccc1` the growth inhibition ([1]; at 1.2 µM) was 10% (inactive), the growth inhibition ([1]; at 3.7 µM) was 9% (inactive) and the growth inhibition ([1]; at 11.0 µM) was 5% (inactive). The growth inhibition ([1]; at 33.0 µM) was 20% (inactive), the growth inhibition ([1]; at 100.0 µM) was 62% (inactive) and the growth inhibition ([2]; at 1.2 µM) was -3% (inactive). For the same compound, the growth inhibition ([2]; at 3.7 µM) was -5% (inactive), the growth inhibition ([2]; at 11.0 µM) was -4% (inactive) and the growth inhibition ([2]; at 33.0 µM) was 0% (inactive). For the same compound, the growth inhibition ([2]; at 100.0 µM) was 11% (inactive), the growth inhibition ([3]; at 1.2 µM) was 6% (inactive) and the growth inhibition ([3]; at 3.7 µM) was 3% (inactive). The growth inhibition ([3]; at 11.0 µM) was 3% (inactive), the growth inhibition ([3]; at 33.0 µM) was 32% (inactive) and the growth inhibition ([3]; at 100.0 µM) was 80% (active). The growth inhibition ([4]; at 1.2 µM) was 9% (inactive), the growth inhibition ([4]; at 3.7 µM) was 5% (inactive) and the growth inhibition [4, 16] was 23% (inactive) and 20% (inactive). For the same compound, the growth inhibition ([4]; at 11.0 µM) was 2% (inactive), the growth inhibition ([4]; at 33.0 µM) was 29% (inactive) and the growth inhibition [4, 17] was 99% (active). The growth inhibition ([4]; at 50.0 µM) was 99.5% (active) and 99% (active), the growth inhibition ([4]; at 100.0 µM) was 72% (active) and the growth inhibition ([5]; at 1.2 µM) was -6% (inactive). For the same compound, the growth inhibition ([5]; at 3.7 µM) was -3% (inactive), the growth inhibition [5, 16] was -2% (inactive) and 5% (inactive) and the growth inhibition ([5]; at 11.0 µM) was -3% (inactive). For the same compound, the growth inhibition ([5]; at 33.0 µM) was 5% (inactive), the growth inhibition [5, 17] was 97% (active) and 98% (active) and the growth inhibition ([5]; at 50.0 µM) was 99.8% (active) and 99.5% (active). For the same compound, the growth inhibition ([5]; at 100.0 µM) was 33% (inactive), the growth inhibition ([6]; at 1.2 µM) was 5% (inactive) and the growth inhibition ([6]; at 3.7 µM) was 4% (inactive). For the same compound, the growth inhibition ([6]; at 11.0 µM) was 1% (inactive), the growth inhibition ([6]; at 33.0 µM) was 11% (inactive) and the growth inhibition ([6]; at 100.0 µM) was 30% (inactive). For the same compound, the growth inhibition [7, 16] was 49% (inactive) and 27% (inactive), the growth inhibition [7, 17] was 99% (active) and 100% (active) and the growth inhibition ([7]; at 50.0 µM) was 98.2% (active) and 99.3% (active). The growth inhibition ([8]; at 1.2 µM) was 2% (inactive), the growth inhibition ([8]; at 3.7 µM) was -4% (inactive) and the growth inhibition ([8]; at 11.0 µM) was -4% (inactive). For the same compound, the growth inhibition ([8]; at 33.0 µM) was 7% (inactive), the growth inhibition ([8]; at 100.0 µM) was 30% (inactive) and the growth inhibition [9, 16] was -11% (inactive) and -1% (inactive). The growth inhibition [9, 17] was 86% (active) and 64% (inactive), the growth inhibition ([9]; at 50.0 µM) was 99.5% (active) and 66.2% (inactive) and the growth inhibition ([10]; at 1.2 µM) was -5% (inactive). The growth inhibition ([10]; at 3.7 µM) was -9% (inactive), the growth inhibition [10, 16] was 12% (inactive) and 1% (inactive) and the growth inhibition ([10]; at 11.0 µM) was -7% (inactive). For the same compound, the growth inhibition ([10]; at 33.0 µM) was 6% (inactive), the growth inhibition [10, 17] was 99% (active) and 100% (active) and the growth inhibition ([10]; at 50.0 µM) was 99.5% (active) and 99.7% (active). The growth inhibition ([10]; at 100.0 µM) was 37% (inactive), the growth inhibition ([11]; at 1.2 µM) was -9% (inactive) and the growth inhibition ([11]; at 3.7 µM) was -15% (inactive). The growth inhibition ([11]; at 11.0 µM) was -9% (inactive), the growth inhibition ([11]; at 33.0 µM) was -9% (inactive) and the growth inhibition ([11]; at 100.0 µM) was 15% (inactive). For the same compound, the growth inhibition ([12]; at 1.2 µM) was 7% (inactive), the growth inhibition ([12]; at 3.7 µM) was 4% (inactive) and the growth inhibition ([12]; at 11.0 µM) was 2% (inactive). The growth inhibition ([12]; at 33.0 µM) was 17% (inactive), the growth inhibition ([12]; at 100.0 µM) was 48% (inactive) and the growth inhibition ([13]; at 1.2 µM) was -15% (inactive). For the same compound, the growth inhibition ([13]; at 3.7 µM) was 7% (inactive), the growth inhibition ([13]; at 11.0 µM) was -6% (inactive) and the growth inhibition ([13]; at 33.0 µM) was 34% (inactive). The growth inhibition ([13]; at 100.0 µM) was 79% (active), the growth inhibition [14, 16] was 75% (active) and 8% (inactive) and the growth inhibition [14, 17] was 99% (active) and 82% (active). The growth inhibition ([14]; at 50.0 µM) was 95.4% (active) and 98.7% (active), the growth inhibition ([15]; at 1.2 µM) was 4% (inactive) and the growth inhibition ([15]; at 3.7 µM) was 3% (inactive). For the same compound, the growth inhibition ([15]; at 11.0 µM) was -1% (inactive), the growth inhibition ([15]; at 33.0 µM) was 13% (inactive) and the growth inhibition ([15]; at 100.0 µM) was 47% (inactive).
